In PubChem BioAssay:
For part of these data: Results with a measured potency or affinity are listed apart. Active and inactive are the calls of the source. Unless noted, the rule behind the calls is not given here.

Key:
[1] = antimalarial activity against Dd2 strain (AID 2302;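 active = growth inhibition above 50% at the single 2 µM test dose, taken to imply half-maximal potency below 2 µM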;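 note: 0% = DMSO untreated growth and 100% = chloroquine plus artemisinin killed control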); conditions: P. falciparum Dd2 in RBCs, LDH growth readout, 72 h; at 2 µM; active compounds read high
[2] = human hepatoma cell viability loss – ATP luminescence, cytotoxicity control for P. falciparum antimalarial project, primary screen (AID 2303;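 active = inhibition above 50%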;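 note: 0% = DMSO wells and 100% = digitonin-killed cells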); conditions: HepG2 viability, 24-48 h, at 10 µM, active compounds read high
[3] = target: L-lactate dehydrogenase (Plasmodium falciparum (isolate CDC / Honduras)) (UniProt Q27743); test: PfLDH activity inhibition – cell lysate, 3D7 strain, counter-screen for P. falciparum growth inhibition project (AID 2304);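 note: 0% = vehicle and 100% = reference inhibitor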; conditions: P. falciparum 3D7 crude extract, LDH APAD/NBT absorbance; at 2 µM; active compounds read high
[4] = inhibition of 3D7 malaria parasite growth – strain 3D7 (AID 2306);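 note: 0% = DMSO wells and 100% = chloroquine plus artemisinin control wells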; conditions: P. falciparum 3D7 erythrocytic growth, LDH absorbance, 72 h; at 2 µM; active compounds read high
[5] = target: Calcium-dependent protein kinase 1 (Plasmodium falciparum (isolate 3D7)) (UniProt P62344); test: PfCDPK1 kinase inhibitors, biochemical, TCAMS library (AID 1159585; cut-off not given, nearly all actives have IC50 up to about 0.98 µM;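 note: inhibitors leave more ATP so luminescence rises with inhibition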); conditions: recombinant PfCDPK1, Kinase-Glo ATP depletion luminescence
[6] = target: Plasmodium falciparum protein kinase 6 (PK6, PF3D7_1337100) (UniProt Q8IDW1); test: PfPK6 kinase inhibitors, biochemical, TCAMS library (AID 1159586); conditions: recombinant PfPK6, Kinase-Glo ATP depletion luminescence
[7] = target: Protein kinase 7 (PK7), Plasmodium falciparum 3D7 (PF3D7_0213400) (UniProt Q7YTF7); test: inhibition of Plasmodium PK7 catalytic activity – biochemical, TCAMS antimalarial set, Kinase-Glo luminescence (AID 1159587); conditions: recombinant PfPK7, Kinase-Glo ATP depletion luminescence
[8] = target: Calcium-dependent protein kinase 4 (Plasmodium falciparum (isolate 3D7)) (UniProt Q8IBS5); test: PfCDPK4 kinase inhibitors, biochemical, TCAMS library (AID 1159588; cut-off not given, nearly all actives have IC50 up to about 0.91 µM); conditions: recombinant PfCDPK4, Kinase-Glo ATP depletion luminescence
Chain of Calcium-dependent protein kinase 4 (Plasmodium falciparum (isolate 3D7)) (Q8IBS5 whole entry, looked up): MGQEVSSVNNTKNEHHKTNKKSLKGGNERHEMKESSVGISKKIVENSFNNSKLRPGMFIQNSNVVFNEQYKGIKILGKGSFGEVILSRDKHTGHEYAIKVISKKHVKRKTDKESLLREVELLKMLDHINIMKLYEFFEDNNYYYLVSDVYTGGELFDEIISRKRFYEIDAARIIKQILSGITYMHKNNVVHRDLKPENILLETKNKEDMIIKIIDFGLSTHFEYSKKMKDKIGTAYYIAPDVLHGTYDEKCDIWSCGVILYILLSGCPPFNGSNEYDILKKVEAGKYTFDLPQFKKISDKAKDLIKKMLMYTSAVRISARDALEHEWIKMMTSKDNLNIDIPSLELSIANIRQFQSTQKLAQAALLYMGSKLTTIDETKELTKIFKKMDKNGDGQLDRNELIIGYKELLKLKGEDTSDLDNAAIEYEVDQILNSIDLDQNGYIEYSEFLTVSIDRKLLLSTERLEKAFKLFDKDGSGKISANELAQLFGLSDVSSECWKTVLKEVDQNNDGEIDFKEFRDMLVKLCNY

Chain of Plasmodium falciparum protein kinase 6 (PK6, PF3D7_1337100) (Q8IDW1 1-305): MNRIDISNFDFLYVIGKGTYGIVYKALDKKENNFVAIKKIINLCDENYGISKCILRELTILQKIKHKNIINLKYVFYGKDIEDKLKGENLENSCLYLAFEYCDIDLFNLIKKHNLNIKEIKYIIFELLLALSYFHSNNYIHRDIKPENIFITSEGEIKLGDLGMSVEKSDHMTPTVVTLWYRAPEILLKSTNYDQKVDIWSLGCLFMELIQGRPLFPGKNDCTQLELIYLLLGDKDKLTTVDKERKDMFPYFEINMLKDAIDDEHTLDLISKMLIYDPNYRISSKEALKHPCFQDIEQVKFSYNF
Chain of L-lactate dehydrogenase (Plasmodium falciparum (isolate CDC / Honduras)) (Q27743 whole entry, looked up): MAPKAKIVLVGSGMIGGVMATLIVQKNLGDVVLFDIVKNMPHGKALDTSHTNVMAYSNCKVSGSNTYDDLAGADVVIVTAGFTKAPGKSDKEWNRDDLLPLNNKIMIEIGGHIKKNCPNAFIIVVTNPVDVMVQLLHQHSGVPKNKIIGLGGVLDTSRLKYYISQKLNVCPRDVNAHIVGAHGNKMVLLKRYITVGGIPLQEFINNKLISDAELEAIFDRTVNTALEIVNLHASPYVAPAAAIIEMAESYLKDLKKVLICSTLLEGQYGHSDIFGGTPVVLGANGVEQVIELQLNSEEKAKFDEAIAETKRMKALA
Chain of Calcium-dependent protein kinase 1 (Plasmodium falciparum (isolate 3D7)) (P62344 whole entry, looked up): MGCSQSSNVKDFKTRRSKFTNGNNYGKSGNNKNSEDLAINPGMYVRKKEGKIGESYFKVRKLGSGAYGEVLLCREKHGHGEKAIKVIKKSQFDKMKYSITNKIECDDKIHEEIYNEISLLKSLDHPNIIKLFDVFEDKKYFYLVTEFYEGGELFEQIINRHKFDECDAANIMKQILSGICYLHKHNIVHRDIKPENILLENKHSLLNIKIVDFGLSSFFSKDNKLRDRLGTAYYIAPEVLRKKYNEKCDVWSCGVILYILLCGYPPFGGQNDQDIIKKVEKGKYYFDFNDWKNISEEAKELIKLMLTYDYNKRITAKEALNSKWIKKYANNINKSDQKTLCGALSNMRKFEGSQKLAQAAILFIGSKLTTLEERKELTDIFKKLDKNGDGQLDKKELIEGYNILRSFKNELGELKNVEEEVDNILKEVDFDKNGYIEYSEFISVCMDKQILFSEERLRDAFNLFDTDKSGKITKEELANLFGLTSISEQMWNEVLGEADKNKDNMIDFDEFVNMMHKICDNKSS
Chain of Protein kinase 7 (PK7), Plasmodium falciparum 3D7 (PF3D7_0213400) (Q7YTF7 1-343): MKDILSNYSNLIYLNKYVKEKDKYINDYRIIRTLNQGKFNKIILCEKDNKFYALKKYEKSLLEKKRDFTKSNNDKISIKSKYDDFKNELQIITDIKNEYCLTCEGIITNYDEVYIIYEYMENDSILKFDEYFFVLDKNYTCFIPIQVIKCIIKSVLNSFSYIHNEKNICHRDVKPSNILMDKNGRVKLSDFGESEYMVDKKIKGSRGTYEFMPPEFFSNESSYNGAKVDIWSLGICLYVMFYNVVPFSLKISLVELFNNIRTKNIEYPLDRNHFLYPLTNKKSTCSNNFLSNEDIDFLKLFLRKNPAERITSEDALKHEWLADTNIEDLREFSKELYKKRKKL

COc1cccc(-c2nn(C)c3sc(C(=O)NCCN(C)Cc4ccccc4)cc23)c1
inactive: growth inhibition [1] 26% | inhibition [2] 21% | inhibition [3] -3% | outcome [5] | outcome [6] | outcome [7] | outcome [8]
active: growth inhibition [4] 92%

CCCCc1cc(NCc2ccncc2)nc(Nc2ccc(OC)cc2)n1
active: growth inhibition [4] 93%
inactive: growth inhibition [1] 22% | inhibition [2] 11% | inhibition [3] 0% | outcome [5] | outcome [6] | outcome [7] | outcome [8]

CN(C)c1ccc(CN2CCC(NC(=O)c3ccc(-c4ccc(N(C)C)cc4)s3)CC2)cc1
inactive: growth inhibition [1] 21% | inhibition [2] 24% | inhibition [3] -2% | outcome [5] | outcome [6] | outcome [7] | outcome [8]
active: growth inhibition [4] 93%
